The structures appear in SMILES notation. This is part of a sample that, as a whole, favours compounds with a hit. Of some 83,000 tested, about 20% had one in any assay.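 48-hour exposure, single concentration, 96-well plates; percent growth endpoint where 0 means no net growth. Active: below 10.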 Unmarked numbers belong to inactive results. Calls of active or inactive are those of the source.

This passage reports growth results from PubChem BioAssay (NCI).

In the test the test system is HT29 colon. The test is described as follows: NCI-60 one-dose screen, 48 h (100 = growth as untreated, 0 = no growth, -100 = all killed). The following applies: 10 µM unless noted. The method, then:
Growth inhibition of the HT29 human tumor cell line is measured as a screen for anti-cancer activity. Cells are grown in 96 well plates and exposed to the test compound for 48 hours. Compounds are tested at a single concentration, which is 10^-5 M for most compounds. The reported endpoint is percent growth (GI% or GIPRCNT), where numbers from 0 - 100% represent growth inhibition, and numbers from -100% - 0 represent cell death. For example, a value of 40 represents 60% growth inhibition. A value of 0 means no net growth occurred over the course of the experiment. A value of -40 indicates 40% of cells at the beginning of the experiment died by the end of the experiment. A value of -100 means all cells are dead at the end of the experiment.
NCI-60 Human Tumor Cell Lines Screen was performed using the standard one-dose NCI protocol, which is described in more detail at https://dtp.cancer.gov/discovery_development/nci-60/default.htm.
Compounds with GIPRCNT values below 10 were considered active. Activity score was based on GIPRCNT using the following formula: […]
Score is 0 for GIPRCNT values of 100 or above, 50 for GIPRCNT values of 0, and 100 for GIPRCNT values of -100.
As for `O=C(O)CC1=CCCCC1`, the growth is 105%.
For `O=C(O)c1ccc([N+](=O)[O-])cc1S(=O)(=O)O`, the growth was 99%.
The figure for `CCCCN(C(=O)CC)c1ccccc1` is 100%; for `O=C(NCc1ccco1)Nc1cccc2c(NC(=O)NCc3ccco3)cccc12` it is 55.2% [100 µM]; for `CC(=O)NCNC(C)=O` it is 111%.
The figure for `Cc1cc(C(=O)NN)c(C#N)c(=O)[nH]1` is 124%; for `COc1ccc(NNS(=O)(=O)O)cc1` it is 99.9%; for `O=C1CSc2ccccc2N1` it is 100%.
The figure for `O=C1C=C[C@H](O)[C@@]2(CO)O[C@@H]12` is 53.9%.
As to `CCCCCCCCCCC(=O)CCCCCCCCCC`, the growth was 104%.
For `CCCCNC(=O)c1ccc(OCC)cc1` the value was 107%; for `COC1C(=O)CCC2(CO2)C1(O)C1(C)OC1CCC(C)C` (stereo not given), 60.3%.
For `CC(=O)NC(CCc1ccc(Cl)c(Cl)c1)c1cccc(O)c(=O)c1` (stereo not given) the value was 27.6%.
The figure for `CC(=O)N(CCCCCCN(C(C)=O)C(C)=O)C(C)=O` is 114% [100 µM]; for `Nc1ccc(F)cc1F` it is 106%; for `C[C@H](CCC[C@H](C)OS(=O)(=O)c1ccccc1)OS(=O)(=O)c1ccccc1` it is 111%.
Regarding `Nc1ncnc(Nc2ccc(C(F)(F)F)cc2)n1`, the growth was 103%.
For `CC1(C)CC(=O)C=C(N)C1`, the growth is 96.1%.
As to `CCC(=O)Oc1ccc2ccccc2c1`, the growth was 104%.
For `C/C(O)=C(/C=N\C(=S)Nc1ccc(S(=O)(=O)Nc2nccs2)cc1)C(=O)Nc1ccccc1C` the value was 116%; for `Nc1ccc2ccccc2c1-c1c(N)ccc2ccccc12`, 7.41% (active).
The figure for `O=C(c1ccc(Cl)cc1)N1CCCCC1` is 101%.
For `Cn1c(=O)c2[nH]c(CCCCC(=O)O)nc2n(C)c1=O` the value was 110%; for `CCCCCCCCCCCCCC/C=C\C(CC(=O)O)C(=O)O` (stereo not given), 103%.
On to `C=C1CC2(OC1=O)C(=O)N(C)c1ccc(I)cc12` (stereo not given), for which the growth is -74.7% (active).
The figure for `ClCc1cccc2c(CCl)cccc12` is 71.1%.
For `Oc1ccc2ccccc2c1CN1CCOCC1` the value was 110%.
For `Cc1ccc(NCN2C(=O)c3ccccc3C2=O)c(C)n1` the value was 104%; for `Cc1ccc(S(=O)(=O)CCCl)cc1`, 110%; for `O=C(O)c1ccc(OCc2ccccc2)cc1`, 100%.
Take `CC(=O)[C@@]1(O)CC[C@H]2[C@@H]3CC[C@@H]4CC(=O)CC[C@]4(C)[C@H]3[C@@H](O)C[C@@]21C`: the growth is 100%.
The figure for `O=[n+]1ccn([O-])c2ccccc21` is 108%; for `S=CN1CCCCC1` it is 108%.
For `CCN(C(=O)Nc1ccccc1Cl)c1ccccc1` the value was 101%; for `COC(CCCl)c1ccc(Cl)cc1` (stereo not given), 93.6%; for `Cc1cc(CC(=O)NCCO)n(CCO)c(=O)c1`, 98.3%.
The figure for `Nc1ccc2c(c1)Cc1cc(N)c(N)cc1-2` is 95.9%; for `O=Cc1c(O)c2ccccc2[nH]c1=O` it is 116%; for `CSCCC(NC(=O)C(Cl)Cl)C(=O)O` (stereo not given) it is 100%.
Consider `NC(CSSCC(N)C(=O)O)C(=O)O` (stereo not given), for which the growth was 5.05% (active).
